Test [1] deals with TRPC4 beta (transient receptor potential cation channel C4), mouse. Description: activators of mouse TRPC4 channel, confirmation, cell-based, Fluo4 calcium, HEK293 TRPC4beta/mu-opioid, duplicates, 10 µM (AID 2426;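 active means fluorescence ratio normalized to control raised more than 50% in primary screen plus both repeat runs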;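 on activation: percent rise of integrated ratio over buffer wells lacking compound which define 0%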). To be noted: Fluo4 calcium fluorescence, at 10 µM; hits give high values.
In test [2] the test system is transient receptor potential cation channel C4 beta (TRPC4), mouse. Briefly: activators of mouse TRPC4 channel, confirmation, cell-based, second round, Fluo4, HEK293 TRPC4beta/mu-opioid, 1 µM (AID 2461;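 active means primary screen active and over 50% activation in each of two duplicate runs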). To be noted: Fluo4 calcium fluorescence, at 1 µM; hits give high values.
The test system of test [3] is TRPC4 (transient receptor potential cation channel C4 beta), mouse. Description: positive allosteric modulators of mouse TRPC4, confirmation, cell-based, second round, Fluo-4, HEK293 TRPC4beta/mu-opioid, 1 µM (AID 2554;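 active means primary screen hit whose fluorescence ratio, in both repeats, exceeds the weak agonist control mean by 3 SD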). To be noted: DAMGO EC20, Fluo-4 calcium flux, at 1 µM; hits give high values. For orientation: Calcium assays in cells follow changes in intracellular calcium, usually with a dye or a luminescent sensor.

Test [4] relates to TRPC4 beta (transient receptor potential cation channel C4), mouse. Briefly: positive allosteric modulators of mouse TRPC4, confirmation, cell-based, Fluo-4, HEK293 TRPC4beta/mu-opioid (AID 2555;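 active means primary screen hit whose calcium fluorescence ratio, in both repeats, exceeds the weak agonist control mean by 3 SD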). The following applies: DAMGO EC20, Fluo-4 calcium flux, at 10 µM; hits give high values.
The target of test [5] is Short transient receptor potential channel 4 (Mus musculus) (UniProt Q9QUQ5). Description: inhibitors of mouse TRPC4 channel, confirmation, cell-based, Fluo4, HEK293 TRPC4beta/mu-opioid (AID 2636;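 active means calcium signal cut by more than 3 SD below the full-agonist control yet still positive, in both repeats and the earlier primary screen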). The following applies: DAMGO, Fluo4 calcium flux, at 10 µM; hits give high values.
Short transient receptor potential channel 4 (Mus musculus), sequence (Q9QUQ5 whole entry, looked up): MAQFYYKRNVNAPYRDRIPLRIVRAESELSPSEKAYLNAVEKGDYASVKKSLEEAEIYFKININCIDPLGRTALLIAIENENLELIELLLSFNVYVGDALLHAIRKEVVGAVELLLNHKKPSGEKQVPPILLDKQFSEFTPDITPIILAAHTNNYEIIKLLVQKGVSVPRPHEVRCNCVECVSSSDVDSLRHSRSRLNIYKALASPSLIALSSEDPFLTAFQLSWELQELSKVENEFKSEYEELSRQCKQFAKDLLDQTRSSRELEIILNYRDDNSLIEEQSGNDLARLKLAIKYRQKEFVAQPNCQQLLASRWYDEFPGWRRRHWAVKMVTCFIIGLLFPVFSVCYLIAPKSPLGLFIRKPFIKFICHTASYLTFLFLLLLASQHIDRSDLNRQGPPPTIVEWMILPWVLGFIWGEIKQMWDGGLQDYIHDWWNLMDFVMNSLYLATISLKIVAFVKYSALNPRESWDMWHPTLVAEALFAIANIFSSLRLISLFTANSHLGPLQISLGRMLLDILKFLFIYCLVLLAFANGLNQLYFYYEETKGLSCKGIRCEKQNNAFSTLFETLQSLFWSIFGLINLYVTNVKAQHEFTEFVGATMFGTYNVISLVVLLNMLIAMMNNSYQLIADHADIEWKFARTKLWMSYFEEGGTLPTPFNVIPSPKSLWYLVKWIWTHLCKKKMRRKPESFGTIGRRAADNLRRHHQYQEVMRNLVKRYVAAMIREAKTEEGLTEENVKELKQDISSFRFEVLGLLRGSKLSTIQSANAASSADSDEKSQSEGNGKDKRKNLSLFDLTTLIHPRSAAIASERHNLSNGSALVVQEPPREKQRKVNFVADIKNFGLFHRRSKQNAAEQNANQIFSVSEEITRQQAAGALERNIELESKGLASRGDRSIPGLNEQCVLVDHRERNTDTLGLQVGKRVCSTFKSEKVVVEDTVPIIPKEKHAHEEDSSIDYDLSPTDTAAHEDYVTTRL
Test [6] shares this target. Description: inhibitors of mouse TRPC4 channel, confirmation, cell-based, second round, Fluo4, HEK293 TRPC4beta/mu-opioid, 1 µM (AID 2637). To be noted: Fluo4 calcium flux, DAMGO, at 1 µM; hits give high values.
Test [7] has the same target. Description: mouse TRPC4 membrane potential modulation by TRPC6 hits, confirmation, selectivity assay for TRPC6 inhibitor project, cell-based, second specificity screen, HEK293 TRPC4/mu-opioid (AID 2776;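 active means compounds whose fluorescence signal differed from control wells by over 3 SD, either direction, in both duplicate plates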). To be noted: HEK293 TRPC4/MOR, membrane potential dye fluorescence, at 10 µM, channel activated by saturating DAMGO dose; hits give high values.
In test [8] the test system is transient receptor potential cation channel C4 (TRPC4), mouse. Description: mouse TRPC4 modulation by TRPC6 hits, confirmation, selectivity assay for TRPC6 inhibitor project, cell-based, HEK293 TRPC4/mu-opioid, membrane potential dye (AID 2777;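 active means rise or fall in signal beyond 3 SD of buffer-only wells in both replicate plates, either sign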;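 further: integrated kinetic ratio of fluorescence range over baseline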). To be noted: membrane potential fluorescence, at 10 µM.
The nature of test [9]: nonspecific membrane potential effects, parental HEK293, confirmation, counter-screen for TRPC6 inhibitor project, cell-based, second counter screen (AID 2779;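 active means membrane potential signal moving either way by over 3 SD of the maximum-effect control, in both duplicate plates, meaning non-specific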). To be noted: parental HEK293 membrane potential dye fluorescence; at 10 µM; maximal acetylcholine challenge after compound addition. Background: A counterscreen serves to expose hits that act by an unwanted route or on another target.

The nature of test [10]: membrane potential modulation in parental HEK293, confirmation, counter-screen for TRPC6 inhibitor project, cell-based (AID 2780;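 active means membrane potential signal shifting up or down by more than 3 SD of buffer-only wells, on both duplicate plates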). To be noted: parental HEK293 membrane potential dye fluorescence; at 10 µM.
Test [11] deals with Short transient receptor potential channel 4 (Mus musculus) (UniProt Q9QUQ5). Description: mouse TRPC4 channel activators, dose response, cell-based, HEK293 TRPC4/mu-opioid, Fluo-4 calcium (AID 434937;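 active means primary screen activator hit with a dose response curve and TRPC4 channel activation at any tested dose; inactive means no activation, no dose response, or not a primary hit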).
Test [12] shares this target. Description: TRPC4 positive allosteric modulators, dose response, cell-based, HEK293 TRPC4/mu-opioid, Fluo-4 calcium, EC20 DAMGO (AID 434941;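 active means earlier screen potentiator hit that boosts the TRPC4 ion channel at some dose, with a dose response; inactive means no potentiation, no dose response, or not a prior hit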;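 further: calcium entry triggered by an EC20 dose of DAMGO at the co-expressed mu-opioid receptor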).
Test [13] has the same target. Briefly: mouse TRPC4 channel inhibitors, dose response, cell-based, HEK293 TRPC4/mu-opioid, Fluo-4 calcium (AID 434942;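 active means primary screen inhibitor hit that blocks the TRPC4 channel at some tested dose, yielding a dose curve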).
Test [14] concerns the target Short transient receptor potential channel 6 (Mus musculus) (UniProt Q61143). Description: inhibition of mouse TRPC6 channel, confirmation, selectivity assay for TRPC4 inhibitor project, cell-based, HEK293, membrane potential dye, duplicate (AID 434948;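 active means active in primary screen and both duplicates, each dropping signal beyond three positive-control SD with fluorescence still positive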). To be noted: HEK293 TRPC6, membrane potential dye fluorescence, at 10 µM, stimulated with maximal-effect acetylcholine; hits give high values.

For test [15] the target is unchanged. Description: activation of mouse TRPC6 channel, confirmation, selectivity assay for TRPC4 activator project, cell-based, HEK293, membrane potential dye, duplicate (AID 434950;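 active means membrane potential signal rise above negative control mean plus 3 SD in both duplicates, also active in the earlier TRPC4 screen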;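 on activation: 0% = buffer only wells and 100% = acetylcholine maximal-effect wells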). The following applies: HEK293 TRPC6, membrane potential fluorescence, at 10 µM; hits give high values.
Test [16] shares this target. Briefly: TRPC6 potentiation by TRPC4 potentiator hits, confirmation, selectivity assay for TRPC4 potentiator project, HEK293 cells, membrane potential dye, duplicate (AID 434952;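 active means compound raising the membrane signal above positive-control mean plus 3 SD in both repeats, and a primary screen hit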). To be noted: HEK293 TRPC6, membrane potential dye fluorescence, at 10 µM, maximal acetylcholine added after compound; hits give high values.
Test [17] has as its target Short transient receptor potential channel 4 (Mus musculus) (UniProt Q9QUQ5). Description: calcium flux activators in TRPC4/5HT1a cells, counter-screen for TRPC4 activator project, cell-based, second counter screen, HEK293 TRPC4/5HT1a, Fluo-4 (AID 434977;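 active means calcium signal rise above buffer-control mean plus 5 SD in both duplicates, and also a hit in the primary screen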;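 on activation: plate controls were assay buffer for no effect and maximal serotonin response for full effect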). To be noted: Fluo-4 calcium flux, at 10 µM; hits give high values.
The nature of test [18]: calcium flux inhibitors in TRPC4/5HT1a cells, confirmation, counter-screen for TRPC4 inhibitor project, cell-based, second counter screen, HEK293 TRPC4/5HT1a, Fluo-4 (AID 434978;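 active means primary screen active whose calcium signal fell more than 3 SD beyond the full-serotonin control mean in both duplicate plates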;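 further: serotonin given first at submaximal then at maximal dose after compound preincubation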). The following applies: Fluo-4 calcium flux, at 10 µM, serotonin added to trigger calcium flux; hits give high values.
In test [19] the test system is TRPC4 (mouse), co-expressed with 5HT1a in HEK293. Description: calcium flux potentiators in TRPC4/5HT1a cells, confirmation, counter-screen for TRPC4 potentiator project, cell-based, second counter screen, HEK293 TRPC4/5HT1a, Fluo-4 (AID 434979;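 active means signal rise over 3 SD above mean of control wells given weak agonist, in both repeats and first screen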). The following applies: Fluo-4 calcium flux, at 10 µM, serotonin added at its EC20 dose; hits give high values.
Test [20] is described as follows: calcium flux activation in mu-opioid HEK293 cells, confirmation, counter-screen for TRPC4 activator project, cell-based, HEK293 mu-opioid receptor line (AID 449723;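 active means hit in primary screen, with calcium signal over 5 SD above buffer well mean in both duplicates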;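 further: counter screen cells carry the mu-opioid receptor alone and lack TRPC4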). To be noted: Fluo-4 calcium fluorescence, at 10 µM; hits give high values.
Test [21] in a line: calcium flux enhancement in mu-opioid HEK293 cells, confirmation, counter-screen for TRPC4 allosteric potentiator project, cell-based, HEK293 mu-opioid receptor line (AID 449724;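 active means calcium signal rise more than 3 SD above the low-dose agonist control mean, in both duplicate plates and the primary screen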). The following applies: Fluo-4 calcium flux, at 10 µM, compound added before EC20 DAMGO stimulus; hits give high values.
Test [22] concerns the target Short transient receptor potential channel 6 (Mus musculus) (UniProt Q61143). Description: mouse TRPC6 channel inhibitors, confirmation, HEK293 cells, membrane potential dye, duplicate (AID 488960;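 active means fluorescence ratio falls more than 5 SD below the full-stimulation control mean, in both duplicate runs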). To be noted: ACh-evoked depolarization, at 10 µM; hits give high values.
The target is the same in test [23]. Briefly: mouse TRPC6 channel activators, confirmation, HEK293 cells, membrane potential dye, duplicate (AID 488961;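 active means ratio signal rise beyond 5 SD above unstimulated control wells' mean, seen in both duplicate runs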). To be noted: HEK293-TRPC6 membrane potential dye fluorescence, FDSS, at 10 µM; hits give high values.
The nature of test [24]: nonspecific thallium flux increase in parental CHO-K1, confirmation, counter-screen for KCNQ2 potentiator project, cell-based, FluxOR thallium flux, duplicate (AID 2282;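 active means signal rise of at least 3 SD above the untreated control mean, in both duplicate wells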;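 further: counter screen of KCNQ2 potentiator hits so any rise reflects channel-independent effects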). The following applies: parental CHO-K1 cells, FluxOR thallium flux fluorescence; at 10 µM; hits give high values; zero = vehicle mean+3SD, 100% = vehicle-minus-blank window.
Test [25] has as its target Potassium voltage-gated channel subfamily KQT member 1 (Homo sapiens) (UniProt P51787). Briefly: human KCNQ1 channel potentiation off-target, confirmation, selectivity assay for KCNQ2 potentiator project, cell-based, CHO, FluxOR thallium flux (AID 2283;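 active means fluorescence ratio rise of at least 3 SD of vehicle wells above their mean, in both replicate wells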;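 further: 0% = vehicle mean plus 3 SD and 100% = vehicle minus unstimulated blank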). The following applies: CHO KCNQ1 stable, FluxOR thallium flux fluorescence; at 10 µM; hits give high values; beyond 3SD, as % of vehicle-control signal.

In test [26] the target is Potassium voltage-gated channel subfamily KQT member 2 (Rattus norvegicus) (UniProt O88943). Briefly: rat KCNQ2 channel potentiators, confirmation, cell-based, CHO, FluxOR thallium flux, duplicate (AID 2287;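 active means fluorescence ratio rising 3 SD or more over the vehicle control mean in both replicates, plus primary screen hit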;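 further: peak minus minimum thallium fluorescence divided by baseline after K/Tl stimulus; 0% = vehicle mean plus 3 SD and 100% = vehicle minus unstimulated blank difference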). The following applies: CHO-KCNQ2 cells, FluxOR thallium flux fluorescence; at 10 µM; hits give high values.
Test [27] shares this target. Description: potentiators of retigabine-insensitive KCNQ2 W236L, mechanism study for KCNQ2 potentiator project, cell-based, rat KCNQ2 W236L, CHO, automated patch clamp (AID 2558;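 active means current increase at least 3 SD of the untreated controls above them in both duplicate recordings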). To be noted: at 25 µM; outcome: automated patch clamp current. (The patch-clamp technique gives a direct electrical read-out from membranes.)
Test [28] can be described thus: thallium flux activation in parental CHO cells, counter-screen for KCNQ1 potentiator project (AID 493006;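 active means duplicate-averaged activation above buffer control mean plus 5 SD of those controls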;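 further: fluorescence ratio of max minus min over baseline after K+ and Tl+ depolarization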). The following applies: parental CHO-K1 cells, FluxOR thallium flux, at 10 µM; hits give high values.
In test [29] the target is Potassium voltage-gated channel subfamily KQT member 1 (Homo sapiens) (UniProt P51787). Briefly: KCNQ1 potassium channel potentiators, confirmation, FluxOR thallium flux, CHO cells, duplicates (AID 493007;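 active means potentiation averaged over duplicate wells exceeding buffer-only control mean by more than 3 SD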;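 further: 0% = buffer-only wells and 100% = R-L3 activator control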). To be noted: KCNQ1 cell line, FluxOR thallium flux fluorescence, at 10 µM; hits give high values, % of reference activator effect, buffer zero.
Potassium voltage-gated channel subfamily KQT member 1 (Homo sapiens), sequence (P51787 whole entry, looked up): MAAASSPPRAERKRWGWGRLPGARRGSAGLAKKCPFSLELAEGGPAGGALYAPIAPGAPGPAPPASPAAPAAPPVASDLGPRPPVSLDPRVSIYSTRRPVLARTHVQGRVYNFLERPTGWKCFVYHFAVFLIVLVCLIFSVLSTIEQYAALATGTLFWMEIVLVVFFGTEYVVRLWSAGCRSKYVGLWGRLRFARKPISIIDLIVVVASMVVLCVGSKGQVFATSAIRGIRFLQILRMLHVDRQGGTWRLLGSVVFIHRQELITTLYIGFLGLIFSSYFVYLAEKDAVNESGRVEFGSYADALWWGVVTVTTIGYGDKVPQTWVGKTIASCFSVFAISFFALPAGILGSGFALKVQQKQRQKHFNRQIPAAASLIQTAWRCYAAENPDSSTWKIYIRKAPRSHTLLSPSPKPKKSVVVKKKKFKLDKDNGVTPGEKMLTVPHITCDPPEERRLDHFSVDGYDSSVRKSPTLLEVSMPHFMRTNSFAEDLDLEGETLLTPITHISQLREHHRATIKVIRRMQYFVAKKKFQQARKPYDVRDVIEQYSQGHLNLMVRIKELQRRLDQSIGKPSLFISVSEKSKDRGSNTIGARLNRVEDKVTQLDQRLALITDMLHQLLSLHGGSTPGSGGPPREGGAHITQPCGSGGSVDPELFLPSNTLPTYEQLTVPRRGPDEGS
For test [30], the target named is Potassium voltage-gated channel subfamily KQT member 2 (Rattus norvegicus) (UniProt O88943). Briefly: rat KCNQ2 channel potentiation, selectivity assay for KCNQ1 potentiator project, KCNQ2-CHO-K1 cells (AID 493009;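 active means mean duplicate potentiation above the buffer control mean plus 5 SD of buffer wells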;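 further: assay conditions were tuned for KCNQ1 rather than KCNQ2 modulators; signal is max minus min fluorescence divided by baseline after thallium stimulus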). To be noted: FluxOR thallium flux fluorescence, at 10 µM; hits give high values, scaled: buffer 0, activator control 100.
Test [31] has as its target Potassium voltage-gated channel subfamily KQT member 1 (Homo sapiens) (UniProt P51787). Briefly: KCNQ1 channel current potentiators, confirmation, orthogonal assay for KCNQ1 potentiator project, IonWorks patch clamp, KCNQ1-CHO cells (AID 493184;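 active means current rise at least 3 SD above the untreated control mean in each of two repeat wells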). To be noted: automated patch clamp current, at 10 µM; hits give high values.

Values without a mark were called inactive. For some assays here: Potency and affinity values are given separately. The list shows a part of the results. Activity calls are given as the source filed them.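 How the source made its calls, unless noted: active means calcium signal ratio cut to more than 3 SD under the fully stimulated control mean yet still positive, in both repeats and the primary screen; inactive means the rest.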

The values that follow come from PubChem BioAssay.

Short transient receptor potential channel 6 (Mus musculus), sequence (Q61143 whole entry, looked up): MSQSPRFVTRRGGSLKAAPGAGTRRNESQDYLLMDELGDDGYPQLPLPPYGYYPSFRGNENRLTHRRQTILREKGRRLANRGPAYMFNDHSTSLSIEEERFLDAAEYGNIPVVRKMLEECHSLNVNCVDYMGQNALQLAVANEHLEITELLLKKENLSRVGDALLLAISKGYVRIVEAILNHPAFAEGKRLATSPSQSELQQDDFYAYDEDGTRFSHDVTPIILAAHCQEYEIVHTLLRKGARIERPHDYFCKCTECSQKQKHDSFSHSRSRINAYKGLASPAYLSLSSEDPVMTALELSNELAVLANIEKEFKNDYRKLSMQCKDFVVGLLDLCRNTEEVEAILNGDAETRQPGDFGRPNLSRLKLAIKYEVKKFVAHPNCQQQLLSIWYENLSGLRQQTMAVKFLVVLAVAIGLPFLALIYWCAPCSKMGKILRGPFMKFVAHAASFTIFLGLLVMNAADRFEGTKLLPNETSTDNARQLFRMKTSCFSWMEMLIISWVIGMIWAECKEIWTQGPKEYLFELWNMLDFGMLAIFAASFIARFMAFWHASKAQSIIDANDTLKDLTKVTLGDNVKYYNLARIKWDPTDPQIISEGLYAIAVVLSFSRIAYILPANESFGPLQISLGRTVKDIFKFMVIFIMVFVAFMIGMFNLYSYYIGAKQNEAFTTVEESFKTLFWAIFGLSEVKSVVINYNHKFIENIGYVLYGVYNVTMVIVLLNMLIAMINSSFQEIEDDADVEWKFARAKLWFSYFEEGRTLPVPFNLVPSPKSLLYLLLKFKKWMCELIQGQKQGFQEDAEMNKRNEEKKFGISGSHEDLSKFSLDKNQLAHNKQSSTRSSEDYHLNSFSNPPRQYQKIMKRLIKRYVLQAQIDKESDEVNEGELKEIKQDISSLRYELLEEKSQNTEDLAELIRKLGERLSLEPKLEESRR

As for `CC(Nc1nc(N2CCCC2)nc2ccccc12)c1ccccc1` (stereo not drawn), the outcome in test [1], in test [2], in test [3], in test [4], in [5] and in test [6] was inactive. In addition, the outcome in [7], in [8], in test [9], in test [10], in test [11] and in test [12] was inactive. Also, the outcome in test [13], in [14], in test [15], in [16], in test [17] and in test [18] was inactive. The outcome in [19], in test [20], in test [21], in test [22] and in [23] was inactive.
For `CC(C)Oc1cccc(C(=O)NC(=S)Nc2ccc(N3CCN(C)CC3)cc2)c1`, the result in [1], in test [2], in [3], in test [4], in test [5] and in test [6] was inactive. Moreover, the result in test [11], in [12], in [13], in test [14], in [15] and in [16] was inactive. The result in test [17], in [18], in [20] and in test [21] was inactive. For the same compound, in test [19], the potentiation is 16.6% (active).
Consider `COc1ccccc1-c1cc(-c2ccccc2)nc(=O)[nH]1`, for which the outcome in test [1], in [2], in [3], in [5], in test [6] and in test [11] was inactive. Besides, the result in [12], in [13], in test [14], in test [15], in test [16] and in [17] was inactive. The outcome in test [18], in [20] and in [21] was inactive. In addition, the potentiation in [4] is 22% (active); in test [19], 51.2% (active).
Consider `O=c1c2cc(Br)ccc2nc(-c2cccc(Cl)c2)n1O`, for which the activity increase over 3SD of controls in test [24] was -14.4%. Further, the activation over 3SD threshold in test [25] was 68.1% (active). In addition, the potentiation, less the hit threshold in [26] was 84.4% (active). The activation was 223% (active) in test [1]; 38.5% (active) in test [15]; 63.4% (active) in test [17]; 20.3% (active) in [20]; 803% (active) in [28]. Besides, the outcome in test [2], in test [3], in [4], in test [27], in test [5] and in test [6] was inactive. The outcome in [12], in test [13], in test [14], in test [16], in [18] and in test [19] was inactive. For the same compound, the outcome in test [21] and in test [31] was inactive. For the same compound, the potentiation in test [29] is 257% (active); in test [30], 703% (active).
For the compound `COc1cc2c(C(=O)N3CCN(C)CC3)c(CSc3ccccc3)n(C)c2cc1Br`, the result in test [1], in [2], in test [3], in [5], in test [6] and in [11] was inactive. The outcome in test [12], in test [13], in [14], in test [15], in test [16] and in test [17] was inactive. The result in test [18], in [20] and in test [21] was inactive. In addition, the potentiation is 25% (active) in test [4] and 10.5% (active) in test [19].
